Test results reported in PubChem BioAssay (NCATS).
Records with an inconclusive call do not appear. A number with no mark means an inactive call. Calls of active or inactive are those of the source. Calls come from the whole dose curve; as a rule, active = well fitted inhibition curve with a large enough effect; inconclusive = small, poorly fitted or top-dose-only effect; inactive = flat fitted curve, though single readings scatter.

Each compound was assayed against Ubiquitin carboxyl-terminal hydrolase 1 (Homo sapiens) (UniProt O94782) (assay: Inhibitors of USP1/UAF1: Pilot qHTS (AID 504865;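 note: rhodamine fluorescence freed from ubiquitin-rhodamine substrate followed over time; top concentration of the series differs between compounds; nearly all actives have a fitted effect of over 35% in size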)). Settings: purified USP1/UAF1, Ub-rhodamine cleavage fluorescence; series mostly up to 114 µM; activity change, negative = inhibition: at the top concentration.
How it was run: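 In 50mM HEPES pH 7.8 containing 0.5mM EDTA, 1mM TCEP, 0.1 mg/ml BSA and 0.01% Tween-20, 1nM USP1/UAF1 is exposed to compound for 15 min, then Ub-Rho (150nM final) is added and fluorescence is read over time.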
% is set by controls: 0 for no effect and ±100 for the full control effect.

Chain of Ubiquitin carboxyl-terminal hydrolase 1 (Homo sapiens) (O94782 whole entry, looked up): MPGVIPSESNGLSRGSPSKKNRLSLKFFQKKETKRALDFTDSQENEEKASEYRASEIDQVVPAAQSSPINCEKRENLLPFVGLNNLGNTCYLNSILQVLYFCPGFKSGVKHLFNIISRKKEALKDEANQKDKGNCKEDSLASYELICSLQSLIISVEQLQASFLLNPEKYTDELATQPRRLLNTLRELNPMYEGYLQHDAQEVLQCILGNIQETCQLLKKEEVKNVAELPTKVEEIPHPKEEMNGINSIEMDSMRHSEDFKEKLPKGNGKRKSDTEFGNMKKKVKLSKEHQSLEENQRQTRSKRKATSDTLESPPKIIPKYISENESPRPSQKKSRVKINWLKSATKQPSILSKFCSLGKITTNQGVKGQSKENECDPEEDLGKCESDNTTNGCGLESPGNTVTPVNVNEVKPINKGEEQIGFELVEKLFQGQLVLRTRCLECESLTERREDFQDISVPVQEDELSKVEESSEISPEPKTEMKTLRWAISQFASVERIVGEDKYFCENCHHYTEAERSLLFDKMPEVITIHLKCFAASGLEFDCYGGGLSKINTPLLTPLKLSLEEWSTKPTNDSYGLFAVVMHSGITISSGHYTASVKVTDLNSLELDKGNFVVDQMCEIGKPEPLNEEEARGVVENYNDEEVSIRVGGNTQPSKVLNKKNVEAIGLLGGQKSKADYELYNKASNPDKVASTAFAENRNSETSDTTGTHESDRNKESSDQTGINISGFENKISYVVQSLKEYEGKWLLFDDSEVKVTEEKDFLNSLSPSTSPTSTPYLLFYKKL

In order of rising “activity change, negative = inhibition” value:
1. CCOC(CN1CCN(CC(C)C(=O)c2ccccc2)CC1)c1ccccc1 (stereo not given)  -11.2%
2. O=S(=O)(O)c1cc(I)c(O)c2ncccc12  -10.4%
3. O=c1cc[nH]c(=O)[nH]1  -10.3%
4. CN1CCCCC1CCN1c2ccccc2Sc2ccc(S(C)=O)cc21 (stereo not given)  -9.43%
5. CN(C)CCN(Cc1ccccc1)c1ccccn1  -8.65%
6. CCN(CC)CCNC(C(=O)OCCC(C)C)c1ccccc1 (stereo not given)  -8.3%
7. CC[C@@]1(c2ccccc2)NC(=O)N(C)C1=O  -8.16%
8. CCCCCCCCCCCCCCCCCCOCC(O)CO (stereo not given)  -8.16%
9. CCCCN(CCCC)CC(O)c1cc(Cl)cc2c1-c1ccc(Cl)cc1/C2=C/c1ccc(Cl)cc1 (stereo not given)  -7.83%
10. CCCCc1ncc(/C=C(\Cc2cccs2)C(=O)O)n1Cc1ccc(C(=O)O)cc1  -7.06%
11. CC(C)(C)C(=O)NCCCC(=O)O  -6.41%
12. O=C1O[C@H]([C@@H](O)CO)C(O)=C1O  -6.31%
13. CC(C)(C)NCC(O)COc1ccc(NC(=O)NC2CCCCC2)cc1 (stereo not given)  -4.91%
14. NCCNCCNCCNCCN  -4.24%
15. Cc1cc(O)cc2c1O[C@](C)(CCC[C@H](C)CCC[C@H](C)CCCC(C)C)CC2  -4.23%
16. CCOC(=O)[C@H](CCc1ccccc1)N[C@@H](C)C(=O)N1C(=O)N(C)C[C@H]1C(=O)O  -4.07%
17. CC1(C)CO[C@@H](CC(=O)O)CN1  -3.93%
18. CCCCC(CC)COC(=O)c1ccccc1O (stereo not given)  -3.88%
19. O=C(O)[C@@H]1CSCN1  -3.23%
20. O=C(O)CN1C(=O)c2cccc3cccc(c23)C1=O  -1.81%
21. [O-][n+]1cccc(CO)c1  -1.56%
22. Cc1c(O)cccc1C(=O)N[C@@H](CSc1ccccc1)[C@H](O)CN1C[C@H]2CCCC[C@H]2C[C@H]1C(=O)NC(C)(C)C  -0.974%
23. CC(C)(C)C(=O)C(Oc1ccc(Cl)cc1)n1ccnc1 (stereo not given)  -0.875%
24. O=C(O)c1ccccc1-c1ccc(C(F)(F)F)cc1  0.705%
25. O=C(O)c1ccccn1  2.76%

For `O=C(O)c1ccccc1O`, the Potency was “inactive”.
For `Cn1cc[nH]c1=S`, the Potency was “inactive”.
`CC(=O)Nc1ccc(/C=N/NC(N)=S)cc1` was tested, and the Potency was “inactive”.
With `CCCCN1CCCC[C@H]1C(=O)Nc1c(C)cccc1C` the Potency was “inactive”.
In the case of `Oc1cccc(O)c1`, the Potency is reported as “inactive”.
`CC1(C)[C@@H]2CC[C@@]1(C)C(=O)C2` was tested, and the Potency was “inactive”.
`COc1ccc(S(=O)(=O)Nc2nnc(CC(C)C)s2)cc1` was tested, and the Potency was “inactive”.
For `CCN(CC)CCSC(=O)C(c1ccccc1)c1ccccc1`, the Potency was “inactive”.

In order of falling “activity change, negative = inhibition” value:
1. CC(=O)c1ccc2c(c1)N(CCCN(C)C)c1ccccc1S2  -1.18% [at 54.9 µM]
2. NS(=O)(=O)c1cc2c(cc1Cl)NC(CSCc1ccccc1)=NS2(=O)=O  -2.99% [at 54.9 µM]
